The panel holds about 79,000 compounds, 15% with a hit somewhere; the sample as a whole holds those more often. Rule as the data show it: active = growth inhibition above about 70%; inactive = the rest.
Key:
[1] = NCI Yeast Anticancer Drug Screen. Data for the rad50 strain (AID 155);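 also: 0% = growth of vehicle-only cultures of the same strain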; details: S. cerevisiae rad50 strain growth inhibition; at 50.0 µM; active compounds read high
How it was run: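 Readout: growth inhibition relative to vehicle-treated cultures. Compound exposure was carried out in a genetically defined yeast strain deficient in DNA damage repair.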

[2] = NCI Yeast Anticancer Drug Screen. Data for the mec2-1 strain (AID 157); details: S. cerevisiae mec2-1 strain, at 50.0 µM, active compounds read high
How it was run: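 Each compound was tested on mec2-1 yeast, a strain altered in DNA damage repair or cell cycle control. Growth inhibition is reported relative to vehicle.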

[3] = NCI Yeast Anticancer Drug Screen. Data for the sgs1 mgt1 strain (AID 161);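 also: 0% = growth of cultures given vehicle only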; details: S. cerevisiae sgs1 mgt1 strain, at 50.0 µM, active compounds read high
How it was run: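 Genetically altered yeast, compound exposure, growth inhibition relative to vehicle.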

[4] = NCI Yeast Anticancer Drug Screen. Data for the cln2 rad14 strain (AID 165);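 also: 0% = growth equal to vehicle treated cultures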; details: S. cerevisiae cln2 rad14 strain, at 50.0 µM, active compounds read high
How it was run: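 Test compounds were added to cln2 rad14 yeast cultures; inhibition of growth was then determined by comparison with vehicle treatment.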

[5] = NCI Yeast Anticancer Drug Screen. Data for the bub3 strain (AID 167); details: S. cerevisiae bub3 mutant strain, at 50.0 µM, active compounds read high
How it was run: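 Readout: yeast growth inhibition, expressed relative to vehicle-only wells. The test organism is a mutant strain from a panel with lesions in DNA repair or checkpoint genes.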

[6] = NCI Yeast Anticancer Drug Screen. Data for the mlh1 rad18 strain (AID 175); details: S. cerevisiae mlh1 rad18 strain growth inhibition; at 50.0 µM; active compounds read high
How it was run: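 Inhibition values reflect reduced growth of mutant yeast versus vehicle-treated controls following compound exposure; the mutations affect DNA damage repair.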

Measured: growth inhibition

CCCSCCC(N)C(=O)O (stereo not given)
inactive: [1] -33.2% | [2] -15.9% | [3] 0.55% | [4] -5.7% | [5] -2.9% | [6] -4.95%

CC(O)C(O)C(O)C(O)C=O (stereo not given)
inactive: [1] -13.2% | [2] -11.8% | [3] 3.8% | [4] 14.1% | [5] 7% | [6] -10.2%

CCOC(=O)/C(O)=C/c1cc(=O)n(C)c2ccccc12
inactive: [1] -6.6% | [2] 10.7% | [3] -5.8% | [4] -21.8% | [5] -9.9% | [6] -17.4%

COC(=O)c1c(C)cc(C)c(C(C)=O)c1O
inactive: [1] -16.9% | [2] -14.8% | [3] 0% | [4] -18.7% | [5] 0.75% | [6] -16.1%

CCOC(=O)CC(=O)c1ccccc1SC
inactive: [1] 13.2% | [2] -1.55% | [3] -6.1% | [4] 4.4% | [5] -1.45% | [6] 17.4%

CCOc1ccccc1N
inactive: [1] 8.75% | [2] 16.2% | [3] -34% | [4] 9.5% | [5] -32% | [6] -20.1%

CC(=O)OCC1CCCCO1 (stereo not given)
inactive: [1] 2.6% | [2] -1.65% | [3] -6.1% | [4] -0.2% | [5] -0.2% | [6] -4.7%

Cc1c(C(=O)NNc2ccccc2)n2c(=S)[nH]nc2c2ccccc12
inactive: [1] 33.2% | [2] 10.1% | [3] -7.85% | [4] 8.6% | [5] -14.8% | [6] 45.8%

O=C1C(=Nc2ccc(Cl)nc2)CC(c2ccccc2)N1c1ccc(Cl)nc1 (stereo not given)
inactive: [1] 7.9% | [2] 9.25% | [3] 16.1% | [4] 22.4% | [5] 3% | [6] -4%

Cc1cccc(N/N=C2\CCSc3ccccc32)c1
inactive: [1] 17.9% | [2] 8.45% | [3] 3.35% | [4] 5.95% | [5] 3.75% | [6] 4%

CCOCCOC(=O)C(C)OC(=O)/C(=C/C(=O)O)CCOCC (stereo not given)
inactive: [1] -1% | [2] -18.4% | [3] -9.75% | [4] -0.2% | [5] -1.6% | [6] 8.85%

S=c1cc(S)nc[nH]1
inactive: [1] 29% | [2] 8.3% | [3] 11.9% | [4] 20.9% | [5] 23.9% | [6] 9.45%

Cc1ccc(C2=C(c3ccc(C)cc3)CS(=O)(=O)C2)cc1
inactive: [1] 22.2% | [2] -5.55% | [3] -0.4% | [4] -6% | [5] -18.8% | [6] -26.1%

Cn1c(=O)c2c(nc(N)n2C)n(C)c1=O
inactive: [1] -16.8% | [2] -8.35% | [3] 5.8% | [4] -30.2% | [5] -33.6% | [6] -20.4%

COc1cccc(NC(=O)CC(=O)N2N=C(n3ccc4ccccc43)CC2c2ccccc2)c1 (stereo not given)
inactive: [1] -36.3% | [2] -11.4% | [3] -6% | [4] 11.1% | [5] -3.1% | [6] -16.6%

CSC(N)=NC1CCCCC1
inactive: [1] -7.35% | [2] 0.1% | [3] -6.05% | [4] -30.4% | [5] 35.9% | [6] 6.15%

C[C@]12CC[C@@H]3c4cc(C=O)c(OCc5ccccc5)cc4CC[C@H]3[C@@H]1CCC2OCc1ccccc1 (stereo not given in full)
inactive: [1] 12.4% | [2] -8.15% | [3] 0.45% | [4] 2.9% | [5] -2.65% | [6] -0.95%

CCN1C(=O)NC(C)(c2ccccc2)C1=O (stereo not given)
inactive: [1] -2.9% | [2] 3.35% | [3] -3.45% | [4] -11.3% | [5] 10.1% | [6] 2.1%

CN(C)C(=O)Nc1cccc(OS(=O)(=O)N(C)C)c1
inactive: [1] 5.4% | [2] 26.1% | [3] 23.2% | [4] -18.6% | [5] 22.9% | [6] 12.6%

NCCCOCCO
inactive: [1] -2.9% | [2] -0.5% | [3] -8.4% | [4] 8.3% | [5] 16.4% | [6] 4.35%
